Data as given in PubChem BioAssay (NCATS).
Inconclusive results are not listed. Entries that show only a call come without a potency. Active and inactive are the calls of the source. Unless noted, calls follow the shape of the full dose curve.

Tests used:
[1] = qHTS for Inhibitors of the Functional Ribonucleoprotein Complex (vRNP) of Lassa (LASV) Arenavirus: LASV Primary Screen - GLuc reporter signal (AID 1347082; calls by dose curve; tested in HEK293 reporter line; also: series mostly up to about 57 µM; nearly all actives have a fitted effect of over 60% in size)
[2] = qHTS for Inhibitors of the Functional Ribonucleoprotein Complex (vRNP) of Lassa (LASV) Arenavirus: Viability assay - alamar blue signal for LASV Primary Screen (AID 1347083; calls by dose curve; tested in HEK293 reporter line; also: series mostly up to about 57 µM; nearly all actives have a fitted effect of over 80% in size)
[3] = qHTS for Inhibitors of the Functional Ribonucleoprotein Complex (vRNP) of Lymphocytic Choriomeningitis Arenaviruses (LCMV): Viability assay - alamar blue signal for LCMV Primary Screen (AID 1347085; calls by dose curve; tested in HEK293 reporter line; also: series mostly up to about 57 µM; nearly all actives have a fitted effect of over 80% in size)
[4] = target: Nucleoprotein (Lymphocytic choriomeningitis virus (strain Armstrong)) (UniProt P09992); assay: qHTS for Inhibitors of the Functional Ribonucleoprotein Complex (vRNP) of Lymphocytic Choriomeningitis Arenaviruses (LCMV): LCMV Primary Screen - GLuc reporter signal (AID 1347086); also: series mostly up to about 57 µM; nearly all actives have a fitted effect of over 70% in size
[5] = Confirmatory qHTS for activators (rescue) of SARS-CoV-2 Cytopathic Effect (CPE) (AID 1508606); also: potency is read from the fitted curve at half-maximal effect; nearly all actives have a fitted effect of over 70% in size
[6] = Cytotoxicity counterscreen for inhibitors of SARS-CoV-2 cell entry (AID 1645845); also: nearly all actives have a fitted effect of over 50% in size
In short: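 ATP-content luminescence (ATPLite 1step, 15 min RT) read after 48 h compound exposure of Expi293F cells stably expressing human ACE2; normalized to cells-only wells and media-only wells.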

[7] = Primary qHTS for Huh7 cytotoxicity: counterscreen for inhibitors of MERS-S pseudotyped particle cell entry (AID 1479147); details: outcome: dose series up to 57.1 µM unless noted
[8] = Primary qHTS for Vero E6 cytotoxicity: counterscreen for inhibitors of SARS-S pseudo-typed particle cell entry (AID 1479150); details: outcome: dose series up to 57.1 µM unless noted
[9] = Primary qHTS for small molecule stabilizers of the endoplasmic reticulum resident proteome: Secreted ER Calcium Modulated Protein (SERCaMP) assay (AID 1508630; active = well fitted inhibition curve with a large enough effect)
In short: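 The SH-SY5Y reporter protocol was run at 3 concentrations up to 38.3 uM (primary) or 11 concentrations (follow-up): 16 h compound, 100 nM thapsigargin for 4 h, then extracellular luciferase luminescence.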

Nucleoprotein (Lymphocytic choriomeningitis virus (strain Armstrong)), sequence (P09992 whole entry, looked up): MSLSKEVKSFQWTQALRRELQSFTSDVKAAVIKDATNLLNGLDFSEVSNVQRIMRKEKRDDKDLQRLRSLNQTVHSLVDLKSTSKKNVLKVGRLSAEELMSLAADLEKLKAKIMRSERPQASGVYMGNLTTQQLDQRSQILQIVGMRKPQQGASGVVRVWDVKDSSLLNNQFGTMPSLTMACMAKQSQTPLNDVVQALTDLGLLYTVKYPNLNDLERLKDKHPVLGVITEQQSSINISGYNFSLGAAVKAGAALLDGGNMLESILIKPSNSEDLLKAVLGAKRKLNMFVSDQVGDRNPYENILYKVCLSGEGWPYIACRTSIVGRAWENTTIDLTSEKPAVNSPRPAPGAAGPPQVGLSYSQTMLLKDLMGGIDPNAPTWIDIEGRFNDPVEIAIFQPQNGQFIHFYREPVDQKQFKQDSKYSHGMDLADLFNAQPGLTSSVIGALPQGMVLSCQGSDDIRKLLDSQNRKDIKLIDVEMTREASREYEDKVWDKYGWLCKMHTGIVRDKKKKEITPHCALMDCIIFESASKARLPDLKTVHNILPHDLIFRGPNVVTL

Compound | Potency [1] | Potency [2] | Potency [3] | Potency [4] | Potency [5] | Potency [6] | outcome [7] | outcome [8] | Potency [9]
Cc1ccc(C(=O)Nc2cccc(C(F)(F)F)c2)cc1Nc1nc(-c2cccnc2)nc2c1cnn2C | inactive | inactive | inactive | inactive | 1.41 µM (active) | inactive | – | – | –
CN(C/C=C/c1ccccc1)Cc1cccc2ccccc12 | inactive | inactive | inactive | inactive | – | inactive | inactive | inactive | –
O=C1CCC[C@H]2[C@H]3CCCN4CCCC(=CN12)[C@@H]34 | inactive | inactive | inactive | inactive | – | – | – | – | inactive
CN(CCCC(=O)c1cccnc1)N=O | inactive | inactive | inactive | inactive | – | – | – | – | inactive
O=[N+]([O-])c1c(Cl)cccc1-c1c[nH]cc1Cl | inactive | inactive | inactive | inactive | – | – | inactive | inactive | –
